In PubChem BioAssay AID1159580 (chemical genetic matrix, 2015):
Values joined by “and” are separate entries in the source; they are usually repeats but may differ in a detail not shown here. Equal values may be shown once. Hit rate of the full screen: of about 5,500 compounds, about 2,000 (36%) were called active. Another 18% or so got no clear call; they are omitted. Cut-off read from the data, not from the text of the source: active = normalized growth mostly below about 0.91 (no sharp cut-off); inconclusive = no clear call, values can overlap the other calls; inactive = mostly above about 0.92. This is one part of the list.

Test: chemical genetic growth profiling, strain panel (AID 1159580);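 note: tested at 20 µM; growth read once vehicle control cultures reached saturation at 30 °C; 1 = growth at the plate median or of vehicle wells; lower values mean less growth of the strain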
Conditions: S. cerevisiae deletion strains, growth OD

Measured: normalized growth

Nc1nc2ncc(=O)[nH]c2c(=O)[nH]1
inactive: locus YAL013W, strain DEP1, stronger effect = lower value 1 | locus YAL021C, strain ccr4, stronger effect = lower value 0.978 | locus YAL026C, strain drs2, stronger effect = lower value 0.999 | locus YAL030W, strain snc1, stronger effect = lower value 0.98 | locus YBL061C, strain skt5, stronger effect = lower value 0.973 | locus YBR009C, strain hhf1, stronger effect = lower value 0.995 | locus YBR021W, strain FUR4, stronger effect = lower value 0.99 | locus YBR023C, strain chs3, stronger effect = lower value 0.979 | locus YBR171W, strain sec66, stronger effect = lower value 0.983 | locus YBR229C, strain ROT2, stronger effect = lower value 1 | locus YBR231C, strain swc5, stronger effect = lower value 0.989 | locus YBR279W, strain paf1, stronger effect = lower value 0.984 | locus YCL011C, strain gbp2, stronger effect = lower value 0.989 | locus YCL016C, strain dcc1, stronger effect = lower value 0.976 | locus YCL029C, strain bik1, stronger effect = lower value 0.989 | locus YCL061C, strain MRC1, stronger effect = lower value 0.977 | locus YCL069W, strain vba3, stronger effect = lower value 0.989 | locus YCR088W, strain abp1, stronger effect = lower value 0.972 | locus YDL005C, strain med2, stronger effect = lower value 0.965 | locus YDL035C, strain GPR1, stronger effect = lower value 1.01 | locus YDL040C, strain nat1, stronger effect = lower value 0.986 | locus YDL074C, strain BRE1, stronger effect = lower value 1.06 | locus YDL101C, strain DUN1, stronger effect = lower value 1 | locus YDL134C, strain PPH21, stronger effect = lower value 1 | locus YDL185W, strain tfp1, stronger effect = lower value 0.975 | locus YDL192W, strain arf1, stronger effect = lower value 0.989 | locus YDR001C, strain nth1, stronger effect = lower value 0.972 | locus YDR069C, strain doa4, stronger effect = lower value 1.01 | locus YDR101C, strain arx1, stronger effect = lower value 0.998 | locus YDR137W, strain rgp1, stronger effect = lower value 0.971 | locus YDR150W, strain NUM1, stronger effect = lower value 0.997 | locus YDR159W, strain sac3, stronger effect = lower value 0.973 | locus YDR162C, strain NBP2, stronger effect = lower value 1.01 | locus YDR195W, strain ref2 0.949 | locus YDR297W, strain sur2, stronger effect = lower value 0.982 | locus YDR318W, strain mcm21, stronger effect = lower value 0.993 | locus YDR334W, strain swr1, stronger effect = lower value 0.98 | locus YDR335W, strain msn5, stronger effect = lower value 0.978 | locus YDR388W, stronger effect = lower value 0.985 | locus YDR392W, strain spt3, stronger effect = lower value 0.927 | locus YDR502C, strain sam2, stronger effect = lower value 0.996 | locus YEL003W, strain gim4, stronger effect = lower value 0.981 | locus YEL037C, strain rad23, stronger effect = lower value 0.995 | locus YEL061C, strain CIN8 (second series), stronger effect = lower value 0.976 | locus YEL061C, strain CIN8, stronger effect = lower value 1 | locus YER015W, strain faa2, stronger effect = lower value 1 | locus YER016W, strain bim1, stronger effect = lower value 0.984 | locus YER110C, stronger effect = lower value 0.976 | locus YER111C, strain swi4, stronger effect = lower value 0.957 | locus YER155C, strain BEM2 (second series), stronger effect = lower value 0.985 | locus YER155C, strain BEM2, stronger effect = lower value 0.993 | locus YER167W, strain BCK2, stronger effect = lower value 0.994 | locus YFR010W, strain ubp6, stronger effect = lower value 0.977 | locus YGL078C, strain dbp3, stronger effect = lower value 0.976 | locus YGL086W, strain mad1, stronger effect = lower value 0.989 | locus YGL167C, strain pmr1, stronger effect = lower value 0.968 | locus YGL173C, strain kem1, stronger effect = lower value 0.981 | locus YGL227W, strain vid30, stronger effect = lower value 0.988 | locus YGL240W, strain doc1, stronger effect = lower value 1 | locus YGL248W, strain PDE1, stronger effect = lower value 1.01 | locus YGL253W, strain hxk2, stronger effect = lower value 0.976 | locus YGR078C, strain PAC10, stronger effect = lower value 1.03 | locus YGR135W, strain pre9, stronger effect = lower value 1.02 | locus YGR229C, strain SMI1, stronger effect = lower value 1.04 | locus YGR252W, strain gcn5, stronger effect = lower value 1.01 | locus YHR013C, strain ard1, stronger effect = lower value 0.946 | locus YHR027C, strain rpn1, stronger effect = lower value 0.98 | locus YHR030C, strain SLT2, stronger effect = lower value 1 and 0.966 | locus YHR079C, strain IRE1 (second series), stronger effect = lower value 0.997 | locus YHR079C, strain IRE1, stronger effect = lower value 0.967 | locus YHR094C, strain hxt1, stronger effect = lower value 0.965 | locus YHR129C, strain ARP1, stronger effect = lower value 1 | locus YHR142W, strain chs7, stronger effect = lower value 0.941 | locus YHR200W, strain rpn10, stronger effect = lower value 0.988 | locus YIL066C, strain RNR3, stronger effect = lower value 1.01 | locus YIL073C, strain SPO22, stronger effect = lower value 0.921 | locus YIL125W, strain kgd1, stronger effect = lower value 0.981 | locus YIR030C, strain dcg1, stronger effect = lower value 0.994 | locus YJL092W, strain hpr5, stronger effect = lower value 0.976 | locus YJL095W, strain BCK1 (second series), stronger effect = lower value 0.98 | locus YJL095W, strain BCK1, stronger effect = lower value 1.06 and 0.983 | locus YJL115W, strain asf1, stronger effect = lower value 0.977 | locus YJL129C, strain trk1, stronger effect = lower value 0.953 | locus YJL134W, strain LCB3, stronger effect = lower value 0.997 | locus YJL154C, strain vps35, stronger effect = lower value 0.971 | locus YJL164C, strain tpk1, stronger effect = lower value 0.979 | locus YJL166W, strain qcr8, stronger effect = lower value 0.982 | locus YJL168C, strain set2, stronger effect = lower value 0.988 | locus YJL187C, strain SWE1 (second series), stronger effect = lower value 0.999 | locus YJL187C, strain SWE1, stronger effect = lower value 0.976 | locus YJR043C, strain POL32, stronger effect = lower value 1.01 | locus YJR066W, strain TOR1, stronger effect = lower value 0.945
